From PubChem BioAssay AID686979 (National Center for Advancing Translational Sciences (NCATS), 2013) come the findings set out here.

Each structure is given as a SMILES string. The whole screen tested about 420,000 compounds, of which about 50,000 (12%) were called active. A call without a number means that no potency is given here. Another 26% or so got no clear call; they are omitted. Calls follow the shape of the dose curve; as a rule, active = well fitted inhibition curve with a large enough effect; inconclusive = small, poorly fitted or top-dose-only effect; inactive = flat fitted curve, though single readings scatter. The sample as a whole holds a higher share of actives than the screen did.
Potency is read from the fitted curve at half-maximal effect.

This experiment in a line: qHTS for Inhibitors of human tyrosyl-DNA phosphodiesterase 1 (TDP1): qHTS in cells in presence of CPT. Also: nearly all actives have a fitted effect of over 55% in size. Conditions: chicken DT40 Tdp1-/-;hTDP1 cells + 20 nM CPT, ATP luminescence, 48 h; series mostly up to 46.2 µM. Put shortly:
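Chicken DT40 Tdp1-/- cells stably complemented with human TDP1 were seeded at 400 cells/well in medium containing 20 nM camptothecin, exposed to pin-transferred compounds, and grown at 37 °C for at least 48 hr. Viability was read as ATP luminescence.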
(In qHTS, concentration-response curves come from the screen itself.)
With `CCCCNC(=O)N(O)C1N(/N=C/c2ccccc2O)C(=S)SC1(C)C` (centres undefined), the Potency entry was “inactive”.

With `CCCOc1ccc(C2c3c(-c4ccccc4O)n[nH]c3C(=O)N2Cc2cccnc2)cc1` (centres undefined), the Potency was 23.1 µM (active).

Regarding `O=C(COC(=O)Cn1[nH]c(=O)c2ccccc2c1=O)Nc1ncc(Cl)cc1Cl`, the Potency result was “inactive”.

Consider `O=C(Nc1cccc(F)c1)NC1CCCCCCC1`, for which the Potency is 18.4 µM (active).

Consider `N#Cc1cccc(CN2CCC(=O)N([C@H](CO)c3ccccc3)CC2)c1`, for which the Potency result was “inactive”.

Turning to `COC(=O)c1ccc(COC(=O)C2CCN(S(=O)(=O)c3c(Cl)cccc3Cl)CC2)o1`, the Potency entry is “inactive”.

Turning to `CCSCc1nc(N)nc(NCCc2ccccc2)n1`, the Potency entry is “inactive”.

Take `CC(NC(=O)c1cc(Sc2ccc(F)cc2F)nc2ccccc12)c1ccccc1` (centres undefined): the Potency was 13 µM (active).

For `CC1CCCN(S(=O)(=O)c2ccc3[nH]c(=O)cc(C(=O)NCCc4ccc(Cl)cc4)c3c2)C1` (centres undefined), the Potency entry is “inactive”.

Turning to `Cc1ccc(N2C(=O)CC(NCc3ccc4c(c3)OCO4)C2=O)cc1Cl` (centres undefined), the Potency result is “inactive”.

As to `Cc1ccccc1C(=O)Nc1ccccc1Sc1ccccc1`, the Potency entry was “inactive”.

Take `NS(=O)(=O)c1ccc2nc(NC(=O)CS(=O)(=O)c3ccc(F)cc3)sc2c1`: the Potency entry was “inactive”.

For `Cc1cc2c(cc1C)[n+](C)cn2CC(O)COCC1CC=CCC1` (centres undefined), the Potency was 8.2 µM (active).

With `CCCCOc1ccc(NC(=O)[C@@H]2CCCN2C(=O)C2CCN(S(=O)(=O)c3ccc(C)cc3)CC2)cc1`, the Potency result is “inactive”.

With `CN(C)C(=O)c1nc2ccc(Cl)cn2c1CN1CCN(c2ncccn2)CC1`, the Potency entry was “inactive”.

As for `CC(C(=O)N(C)CC(=O)Nc1ccccc1C(F)(F)F)N1C(=O)c2ccccc2C1=O` (centres undefined), the Potency entry was “inactive”.

For `CCCCCn1c(CCCNC(=O)c2ccccc2OC)nc2ccccc21`, the Potency was 20.6 µM (active).

As to `COC(=O)CNC(=O)c1cc(-c2ccncc2)nc2ccccc12`, the Potency result was “inactive”.

As for `COc1ccccc1-c1nnc(-c2ccc(F)cc2)o1`, the Potency entry was “inactive”.

Turning to `CCOC(=O)Nc1ccc2c(c1)N(C(=O)CCCl)c1ccccc1[S@]2=O`, the Potency is 4.61 µM (active).

In the case of `CCOC(=O)c1c(NC(=O)CN2C(=O)NC3(CCC(C)CC3)C2=O)sc(C)c1CC` (centres undefined), the Potency entry is “inactive”.

Consider `COc1ccc(N(C)C(=O)CCS(=O)(=O)c2cccc3nsnc23)cc1`, for which the Potency entry is “inactive”.

Take `CC(=O)Nc1nc(C)c(-c2csc(Nc3ccc(S(N)(=O)=O)cc3)n2)s1`: the Potency entry is “inactive”.

As for `Cc1ccc(SCC2=NNC(=O)C2)cc1`, the Potency entry is “inactive”.
